The list is not random: actives were taken first. Their share in the collection is about 19%.
HT1080NT lethal: kills 2HG-producing HT-1080-NT fibrosarcoma cells; 360,000 compounds, 1.6% hits; HT-1080-NT fibrosarcoma viability, CellTiter-Glo ATP luminescence, 48 h; Potency, µM (highest dose often 46.1 µM), for inactives: at the highest dose activity, negative = less viability, usual class: cytotoxic; AID 686970;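 further: NT is the 2HG producing partner of a matched IDH1 knockdown line; potency means the concentration at half of the fitted maximal effect; 0% = DMSO-treated cells and -100% = media-only wells without cells; nearly all actives have a fitted effect of over 55% in size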
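Toxicity toward the 2HG-producing NT line was scored as %Activity, normalised to DMSO and no-cell wells, from CellTiter-Glo luminescence after 48 hours' treatment.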
IL-1B inflam inh: inflammasome signaling inhibition, IL-1 beta readout; THP-1 LPS/ATP IL-1B secretion, AlphaLISA, 16 h; hits give low values; activity change, % at 57.5 µM; AID 743279; 360,000 compounds, 4.7% hits; in the data active means activity change below about -50%; inconclusive means mostly about -30% to -49%
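THP-1 cells pretreated 1 hr with compounds (up to 57.5 uM final), then stimulated with LPS (250 ng/mL final) plus ATP (1.25 mM final); secreted IL-1B measured by AlphaLISA after 16 hr, decreased signal indicating inhibition.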
TDP1 cell noCPT: qHTS for Inhibitors of human tyrosyl-DNA phosphodiesterase 1 (TDP1): qHTS in cells in absence of CPT | Potency, µM (titrated, usually from 46.2 µM), for the others: at the top dose activity change, negative = growth inhibition, hits mostly inhibitors | DT40 Tdp1-/- hTDP1 cells, no CPT, ATP luminescence, 48 h | AID 686978, 2013 | 420,000 compounds, 15% hits; further: potency means the concentration at half of the fitted maximal effect; nearly all actives have a fitted effect of over 55% in size
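Chicken DT40 Tdp1-/- cells stably complemented with human TDP1 were seeded at 400 cells/well with DMSO in place of 20 nM camptothecin. After compound pinning, cells grew at least 48 hr at 37 °C; viability read by CellTiter-Glo luminescence.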
DT40 TDP1 CPT: DT40-hTDP1 cell growth loss with CPT | chicken DT40 Tdp1-/-;hTDP1 cells + 20 nM CPT, ATP luminescence, 48 h | Potency, µM (highest dose often 46.2 µM), for the others: at the highest dose activity change, negative = growth inhibition, most hits filed as inhibitors | 420,000 compounds, 12% hits; further: potency means the concentration at half of the fitted maximal effect; nearly all actives have a fitted effect of over 55% in size
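Chicken DT40 Tdp1-/- cells complemented with human TDP1, 400 cells/well, exposed to compounds plus 20 nM camptothecin for at least 48 h at 37 C; viability read as ATP content by CellTiter-Glo luminescence.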
HT1080 IDH1KD tx: kills HT-1080 cells with IDH1 knockdown. 360,000 compounds, 2% hits. HT-1080 IDH1 knockdown viability, ATP luminescence, 48 h. Potency, µM (highest dose often 46.1 µM), inactives show at the top dose activity, negative = toxicity, hits mostly cytotoxic;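 further: potency means the concentration at half of the fitted maximal effect; 0% = DMSO wells and -100% = cell-free medium wells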
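After a 2 h attachment period, IDH1KD HT-1080 cells took pin-transferred compound for 48 h at 37 °C; ATP-based luminescence after 10 min room-temperature reagent incubation reported viability.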
Numbers without * were called inactive; i = inactive; ? = inconclusive; . = no result given. Unless noted, the call rests on the fitted dose curve; in most records, active means well fitted curve in the direction sought with a large enough effect; inconclusive means small, poorly fitted or top-dose-only effect, or another doubt; inactive means no such curve, though single readings can be large; an effect the other way counts as inactive or inconclusive. Unless noted, on the % scale 0 is the no-effect control and ±100 the full control effect.

SMILES | HT1080NT lethal | IL-1B inflam inh | TDP1 cell noCPT | DT40 TDP1 CPT | HT1080 IDH1KD tx
CCNC(=O)COC(=O)c1ccc(NS(=O)(=O)c2ccc3c(c2)OCCO3)cc1 | 1% | 0 | -16% | 1% | 4%
O=S(=O)(c1cccc(F)c1)N1CCc2sccc2C1c1ccc(OC(F)(F)F)cc1 (centres undefined) | ? | 7 | 15µM* | ? | -23%
Cc1cc2c(cc1S(=O)(=O)N1CCc3ccccc31)NC(=O)CO2 | -16% | -79* | ? | -17% | ?
O=c1c2ccccc2on1-c1ccccc1 | 21% | -1 | 0% | 3% | 19%
CNC(=O)COC(=O)c1c2c(nc3ccccc13)CCC2 | 0% | 20 | ? | ? | -1%
COC(=O)[C@]12CCCCC=C1N(Cc1cccc3ccccc13)C(=O)[C@H](CC(=O)N1CCC(c3ccccc3)CC1)C2 | -3% | -26 | 15µM* | ? | -10%
C/C(=N/OC(=O)C1CC1)c1cc(-c2ccc(Cl)cc2)no1 | -17% | -13 | 4% | ? | -1%
COc1ccc(N(C(=O)c2ccco2)C(C(=O)NC2CCCC2)c2ccc(N(C)C)cc2)cc1 (centres undefined) | -14% | -21 | 16µM* | ? | -28%
COc1cccc(-c2cn3c(n2)sc2cc(C(=O)NCCCc4ccccc4)ccc23)c1 | . | . | 4.6µM* | 6.5µM* | .
CC1=C(C(=O)N2CCCCCC2)CC(CC(=O)NC2CCCCC2)C(=O)N1Cc1ccc(C(C)(C)C)cc1 (centres undefined) | -6% | -73* | 21µM* | 15µM* | -16%
Cn1c(=O)c2ccccc2n(Cc2ccccc2Cl)c1=O | -16% | -12 | -66% | ? | 1%
NCCNC(=O)c1c(NC(=O)c2ccccc2)sc2c1CCCC2 | -23% | -92* | ? | ? | ?
CC(C)(C)CC(C)(C)NCC(O)COc1ccc2c(c1)CCC2 (centres undefined) | 21µM* | -75* | 23µM* | ? | ?
Cc1cc(F)ccc1NS(=O)(=O)c1c(C(=O)N2CCOCC2)c(C)n(C)c1C | 0% | -5 | -4% | -1% | 7%
COc1cccc(Cn2c(=O)c(C)nc3cnc(OCc4ccccc4)nc32)c1 | . | . | 18µM* | -23% | .
O=C(CN1C(=O)S/C(=C\c2ccccc2)C1=O)NCCCn1ccnc1 | 2% | -3 | -2% | ? | 2%
C/C(=N\O)C(=O)NCc1ccccn1 | 11% | 17 | -4% | -11% | 9%
O=C(Nc1nc(-c2ccccn2)cs1)C1CC1 | -6% | -1 | 18µM* | 23µM* | -9%
Cc1ccc(C(=O)N2CCN=C2SCc2ccc([N+](=O)[O-])cc2)cc1C | -11% | -85* | ? | ? | -2%
CN1C(C(=O)NCCc2cccs2)CC2Cn3c(nc4cc5ccccc5cc43)C21 (centres undefined) | 0% | 16 | ? | -23% | -1%
Cn1c(/C=C/c2ccc(Br)cc2)nc2ccccc2c1=O | 9% | -14 | 18µM* | ? | 1%
O=C(Cn1cnc2onc(-c3ccc(F)cc3)c2c1=O)Nc1cccc(C(F)(F)F)c1 | . | . | 21µM* | 23µM* | .
O=CNCCCc1nc2ccccc2n1CCc1ccccc1 | 17% | -12 | 1% | 5% | -4%
COc1cc(C(=O)NCCC(=O)N2CCC3(CC2)NCCc2[nH]cnc23)cc(OC)c1OC | 7% | -5 | -12% | 16% | 8%
CC1=C(C(=O)Nc2cccc(C(F)(F)F)c2)C2(CCCCC2)OC1=O | . | . | 16µM* | ? | .
SMILES | HT1080NT lethal | IL-1B inflam inh | TDP1 cell noCPT | DT40 TDP1 CPT | HT1080 IDH1KD tx
Cc1c2ccccc2cc(Cc2ccccc2)[n+]1C | 0% | 18 | 13µM* | 23µM* | 21µM*
c1ccc2c(-c3ccc4nncn4c3)cncc2c1 | 1% | 14 | ? | ? | 30%
CC(NC(=O)CCCc1c[nH]c2ccccc12)c1ccc(F)cc1 (centres undefined) | -4% | -23 | -15% | 16% | -10%
COc1ccc(N/C=C(/C(C)=O)c2ccccc2)cc1 | 0% | -84* | -15% | -7% | 4%
COc1ccc(/C(N)=N/OC(=O)c2cccs2)cc1OC | 8% | ? | ? | 12µM* | -14%
COc1ccc(N2CCN(C(c3ccccc3)c3nnnn3Cc3ccc(F)cc3)CC2)cc1 (centres undefined) | -1% | ? | ? | ? | -5%
Clc1ccccc1Cc1noc(CN2CCN(Cc3ccccn3)CC2)n1 | 15% | 11 | ? | 2% | 16%
Cc1ccc(S(=O)(=O)NCC2CCCO2)cc1 (centres undefined) | 3% | 11 | 3% | -1% | 19%
OCCCNc1cc(-c2ccnc(Nc3cccc(Cl)c3)n2)ccn1 | -45% | -108* | 0.16µM* | 0.15µM* | ?
C/C(=N\NC(=O)c1nc2ccccn2c1C)c1cc2ccccc2o1 | -28% | 5 | ? | -24% | -16%
Nc1nc(N)c2ncn(C3C=CC(CO)C3)c2n1 (centres undefined) | 20% | 16 | 9.2µM* | 6.5µM* | 4%
CN(C)CCCN1c2ccc(O)cc2Sc2ccc(Cl)cc21 | ? | -30 | ? | ? | ?
CCCS(=O)(=O)NC(=O)C1(C)CCN(C(=O)c2oc3ccccc3c2C)C1 (centres undefined) | 18% | 16 | 3% | -20% | 6%
Oc1[nH]c2ccc(Br)cc2c1N=NC(=S)N1CCOCC1 | ? | 158 | 0.73µM* | 0.73µM* | 1µM*
N[C@](CC1c2ccccc2Oc2ccccc21)(C(=O)O)[C@H]1C[C@@H]1C(=O)O | . | . | -18% | -30% | .
CCOC(=O)C1=C(CC)Nc2ccccc2N=C1NC(=O)c1ccc(S(=O)(=O)N2CCOCC2)cc1 | 8% | -17 | ? | ? | 7%
COc1ccc(C(=O)c2c(NC(C)=O)sc3c2CCN(C(=O)OC(C)(C)C)C3)cc1 | ? | . | ? | -4% | ?
O=S(=O)(c1cccc2ccccc12)N1CCC2CC1c1cc(-c3ccc4c(c3)OCO4)ccc12 (centres undefined) | ? | 27 | ? | ? | 23%
CCc1ccc(NC(=O)CN2C(=O)CSc3ccc(S(=O)(=O)N(C)C)cc32)cc1 | . | . | -21% | -13% | .
Cc1cccc(C)c1NC(=O)CN1C(=O)N(C)Cc2ccccc21 | 0% | 50 | 2% | -4% | 8%
C=CCSc1ncnc2c1oc1nc3c(cc12)COC(C)(C)C3 | 17% | 10 | 18µM* | -20% | 3%
CNC(=S)NNC(=O)c1cccn(Cc2cccc(C(F)(F)F)c2)c1=O | 8% | 22 | -19% | 1% | 15%

Bioassay records deposited in PubChem BioAssay by National Center for Advancing Translational Sciences (NCATS).
